High-throughput results from PubChem.
GRK2 inh = inhibitors of human GRK2 displacing RNA aptamer; 330,000 tested, 0.59% active; bead flow cytometry, FAM-aptamer displacement from GRK2; inhibition of aptamer binding, % at 10 µM; P25098;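 active means inhibition of aptamer binding above 40%, roughly 3 SD of noise, on plates passing a quality check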;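 further: median bead fluorescence of bound FAM aptamer so fluorescent compounds give negative values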
Target sequence (P25098 whole entry, looked up): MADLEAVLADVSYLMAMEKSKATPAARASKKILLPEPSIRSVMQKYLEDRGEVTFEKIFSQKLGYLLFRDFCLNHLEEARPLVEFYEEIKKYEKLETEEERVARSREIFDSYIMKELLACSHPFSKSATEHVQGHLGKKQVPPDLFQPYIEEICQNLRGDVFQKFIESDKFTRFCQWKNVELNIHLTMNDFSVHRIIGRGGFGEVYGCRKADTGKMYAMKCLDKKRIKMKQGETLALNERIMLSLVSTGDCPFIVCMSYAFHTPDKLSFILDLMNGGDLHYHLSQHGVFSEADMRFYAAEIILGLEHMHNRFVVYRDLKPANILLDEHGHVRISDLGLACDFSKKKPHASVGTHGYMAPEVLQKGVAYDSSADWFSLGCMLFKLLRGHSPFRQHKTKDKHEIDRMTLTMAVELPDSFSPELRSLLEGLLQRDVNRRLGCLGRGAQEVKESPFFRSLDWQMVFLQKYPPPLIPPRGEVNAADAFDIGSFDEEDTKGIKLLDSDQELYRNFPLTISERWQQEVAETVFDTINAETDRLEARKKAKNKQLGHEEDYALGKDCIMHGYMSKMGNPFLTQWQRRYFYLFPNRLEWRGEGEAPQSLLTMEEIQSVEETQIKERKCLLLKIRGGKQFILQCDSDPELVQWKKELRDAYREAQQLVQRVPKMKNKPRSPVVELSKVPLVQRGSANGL
PABP polyA inh = PABP-poly(A) binding inhibition | PABP-poly(A) RNA binding, fluorescence polarization | 290,000 tested, 1% active | P11940 | inhibition, % at 35 µM;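 further: calls also rest on retests at 20 µM and on dose response follow-up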
PERK inhibitor = blocks human PERK kinase. CHO PERK-DD fusion, SEAP luminescence translation reporter. inhibition, % at 5.6 µM. 220,000 tested, 0.17% active. AID 1416;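 active means inhibition above the mean inhibition of all tested compounds plus 3 SD, set separately per screening campaign, cut at about 2.9% in these data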;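 further: PERK kinase domain activated by AP20187 dimerizer at 100 nM; 0% = DMSO with dimerizer and 100% = rapamycin at 8.4 µM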
eIF4H inh = inhibitors of RNA binding by human eIF4H; Q15056; eIF4H fluorescence polarization binding assay; inhibition, % at 35 µM; 290,000 tested, 0.94% active; AID 2012;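 further: calls also rest on retests at 20 µM and on dose response follow-up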
MLLE-PAM2 inh = blocks PAM2 peptide binding to the PABP1 MLLE domain; P11940; GST-MLLE / FITC-PAM2 fluorescence polarization; inhibition, % at 20 µM; 360,000 tested, 0.36% active; AID 588489; in the data active means inhibition above about 35%, passing the limit was not always enough;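 further: plate controls were DMSO wells with GST-MLLE for no effect and wells lacking GST-MLLE protein for full effect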
* = called active by the depositor; ? = inconclusive; . = not tested or not shown; + = active, no number. In the library only some 1.9% were active in any assay of this set; here they are far more common. Unless noted, how the calls were made is not given here.

SMILES | GRK2 inh | PABP polyA inh | PERK inhibitor | eIF4H inh | MLLE-PAM2 inh
O=C(CNC(=O)c1ccco1)NNC(=O)c1cccc(Cl)c1 | 0 | . | . | . | 9
O=C(NC(=S)Nc1ccc2c(c1)OCCO2)c1cccc(Br)c1 | 2 | 5 | -1 | 0 | 40*
CC(C)(C)C(=O)Nc1ccc(C(=O)Nc2cccc(Oc3ccc(C(=O)O)c(C(=O)O)c3)c2)cc1 | 2 | -2 | . | 4 | 1
Cc1csc(NC(=O)c2cc(-c3ccco3)nc3ccccc23)n1 | 11 | 1.9* | 0 | 88* | -16
CN1CCOCCOCCN(C)C(=O)N2CCOCCOCCN(CCOCC2)C1=O | 3 | -14 | 3.6* | -10 | -2
CC1CCN(c2ccccc2NC(=S)NC(=O)c2ccco2)CC1 | 0 | . | 1 | . | 46*
Oc1ccc(N=Nc2ccc3c(c2)OCO3)c2ccccc12 | 78* | 6 | 1 | 27 | .
CC(C)CC1NC(=O)c2cc3ccccc3cc2-n2c1nc1ccc(F)cc1c2=O (stereo not drawn) | . | . | . | . | -3
C#CCOCCOCCOCCNc1nc(N2CCN(C(=O)C([C@@H](C)CC)n3cc(C(N)CO)nn3)CC2)nc(N2CCN(C(=O)[C@H](CCC(=O)O)n3cc(C(N)[C@H](C)CC)nn3)CC2)n1 (stereo partly drawn) | . | -4 | . | 2 | .
CC1(C)CC(NCc2cccc([N+](=O)[O-])c2)CC(C)(C)N1 | 0 | 61* | . | 81* | -2
Cc1sc2nc3ccc(NCc4ccco4)nn3c(=O)c2c1C | 2 | 25 | 0 | 24 | 41*
Cc1cc2nc[nH]c2cc1[N+](=O)[O-] | 0 | -1 | 1 | -2 | -4
O=C1CSC(=S)N1/N=C/c1cc(Br)ccc1O | 1 | 0 | . | 14 | .
COC(=O)Cc1c(O)ccn(Cc2ccc3c(c2)OCO3)c1=O | 0 | 0 | 1 | -10 | 12
Cn1cccc1/C=C1\SC(=S)N(NC(=O)c2ccccc2)C1=O | 2 | 2 | 0 | ? | -108
CCC(=O)NC(=S)Nc1ccc(S(=O)(=O)N2CCN(C)CC2)cc1 | 0 | -9 | 0 | -4 | 0
CC(=O)N=C1SC2CS(=O)(=O)CC2N1c1ccc(-c2nc3ccc(C)cc3s2)cc1 (stereo not drawn) | 0 | 14 | 1 | 4 | .
COc1cc(NC(=O)c2cc3ccccc3cc2O)c(OC)cc1Cl | 0 | 12 | -1 | 10 | 9
COc1ccc(OC)c(/C=N/NC(=O)CCc2ccc(O)c(O)c2)c1 | 3 | 71* | 1 | 21* | 6
Cc1nn(C)c(C)c1C(C)NC(=O)c1cc(COc2ccc(F)c(F)c2)on1 (stereo not drawn) | 3 | -7 | . | -11 | -7
C/C(=N\NC(=S)Nc1cccc(C)c1)c1ccccc1 | 0 | 3 | 0 | 4 | 40*
CCNC(=S)/C(=C(/[O-])c1ccc([N+](=O)[O-])cc1)[n+]1ccccc1 | 7 | 2 | 1 | -4 | -87
O=C(COC(=O)c1ccccc1S(=O)(=O)N1CCCCC1)NCC(F)(F)F | 0 | 73* | 0 | + | 15
O=C(NC(=S)Nc1ccc(S(=O)(=O)Nc2nccs2)cc1)c1ccccc1 | 0 | -9 | 0 | -1 | 39*
Nc1nnc(CC(=O)N/N=C/c2ccc(-c3cccc(C(=O)O)c3)o2)s1 | 2 | 41 | 2 | 76* | 0
SMILES | GRK2 inh | PABP polyA inh | PERK inhibitor | eIF4H inh | MLLE-PAM2 inh
O=C(O)CSCC(=O)N(Cc1ccccc1)c1nc(-c2ccccc2)c(-c2ccccc2)s1 | 0 | 11 | . | 74* | -1
CC[C@]12c3[nH]c4ccccc4c3CCN1C(=O)C(CC(=O)NCc1cccc(C(F)(F)F)c1)C[C@@H]2C(=O)N1CCN(C(=O)C2CC2)CC1 (stereo partly drawn) | 0 | . | . | . | 11
O=C(Nc1ccc(S(=O)(=O)N2CCOCC2)cc1)c1ccc2c(c1)OCO2 | 0 | -3 | -1 | -5 | -4
O=C(Nc1cc(C(F)(F)F)ccc1N1CCCC1)C1CCCO1 (stereo not drawn) | 0 | . | . | . | 4
O=C(COc1ccc(/C=N/NC(=O)c2ccccc2Br)cc1)Nc1ccccc1 | 1 | -10 | . | 0 | 6
Cc1ccc(S(=O)(=O)CCCS(=O)(=O)c2ccc(C)cc2)cc1 | 0 | -11 | 0 | 6 | -9
COC(=O)CCCC1=CC2=CC(=O)C(C)(OC(=O)c3cccs3)C(=O)C2=CN1c1ccc(OC)cc1 (stereo not drawn) | 1 | 34* | . | 59 | 2
CCN1CCn2c3c(c4cccc(C)c42)CCCC31 (stereo not drawn) | 2 | 4 | . | 6 | -14
NC(=S)NN=C1c2cc(S(=O)(=O)N3CCOCC3)ccc2-c2ccc(S(=O)(=O)N3CCOCC3)cc21 | 1 | 0 | 1 | 2 | 40*
Cc1[nH]c(-c2ccc(F)cc2)cc1C(=O)N1CCN(c2ccccc2)CC1 | 0 | 12 | . | 4 | -6
O=c1cnnc(N/N=C/c2cccs2)[nH]1 | 0 | 10 | 4.0* | -1 | -1
FC(F)(F)c1ccccc1NC(=S)Nc1cccc2cnccc12 | . | + | 2 | 94* | 7
O=C1C(Nc2cccc(O)c2)=C(N2CCCCC2)C(=O)c2ccccc21 | 0 | 16 | 1 | 6 | 49*
COc1ccc(CNC(=O)COC(=O)c2cc(-c3ccco3)nc3ccccc23)cc1 | . | 44 | 0 | 90* | .
Cc1ccc(/C=c2\sc3nc(-c4cccs4)nn3c2=O)o1 | 0 | 6.8* | 0 | 79* | -12
Cc1ccccc1/C=C/c1cccc[n+]1C | 0 | . | . | . | -124
COc1cc(OC)nc(NC(=O)COC(=O)c2cccc(Cl)c2)n1 | 2 | -5 | 1 | -3 | -2
COc1cccc(NC(=S)N(CCCN2CCCC2)Cc2ccco2)c1 | 1 | 50 | 1 | + | 7
CS(=O)(=O)N(Cc1ccccc1)c1ccc(C(=O)Nc2ccccc2Sc2ccccc2)cc1 | 4 | -5 | 0 | 4 | 9
CN1CCC(N(C)S(=O)(=O)c2ccc(NC(=O)COc3ccc(F)cc3Cl)cc2)CC1 | 0 | 78* | . | 3 | -91
O=C(NC1CCCC1)C(c1ccncc1)N(Cc1ccccc1)C(=O)Cc1cccs1 (stereo not drawn) | 1 | -8 | -1 | 2 | 12
NS(=O)(=O)c1ccc(NC(=O)c2ccc(S(=O)(=O)N3CCCCC3)cc2)cc1 | 6 | . | . | . | -3
O=C1CSC(=S)N1/N=C/c1ccc(O)c(O)c1O | 4 | 74* | 0 | 80* | 3
CSc1ccccc1C(=O)C1CCCN(C(=O)c2ccc(N3CCOCC3)cc2)C1 (stereo not drawn) | 1 | 3 | 0 | -7 | 17
CCOC(=O)N1CCN(C(=O)CSCc2nc(-c3ccccc3F)oc2C)CC1 | 2 | -5 | -1 | 1 | 45*
CCN1C(=O)/C(=C2\Sc3ccccc3N2CC)OC1=S | 0 | -4 | 0 | -1 | 46*
CCOc1ccc(N(CC(=O)NCc2ccc(F)cc2)C(=O)CCC(=O)Nc2nccs2)cc1 | 0 | 0 | . | -1 | 10
COC(=O)C1=C(C)N(c2ccc(C)c(C)c2)/C(=C/c2ccco2)C1=O | 24 | 54 | 1 | 18* | -23
